Sampled rows, rich in hits. Any-hit rate of the full collection: about 15%.
TDP1 cell noCPT: qHTS for Inhibitors of human tyrosyl-DNA phosphodiesterase 1 (TDP1): qHTS in cells in absence of CPT; AID 686978, 2013; Potency, µM (highest dose often 46.2 µM), for inactives: top-dose activity change, negative = growth inhibition, actives largely listed as inhibitors; DT40 Tdp1-/- hTDP1 cells, no CPT, ATP luminescence, 48 h; 15% of 420,000 active; also: nearly all actives have a fitted effect of over 55% in size
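Stably hTDP1-transfected Tdp1-null chicken DT40 cells were treated with library compounds minus camptothecin and grown for at least 48 hr at 37 °C, after which cellular ATP was quantified by luminescence.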
TDP1 cell CPT: growth inhibition of DT40 Tdp1-/-;hTDP1 cells with camptothecin (screen for TDP1 inhibitors). 12% of 420,000 active. Potency, µM (top dose mostly 46.2 µM), inactives show at the highest dose activity change, negative = growth inhibition, hits mostly inhibitors. chicken DT40 Tdp1-/-;hTDP1 cells + 20 nM CPT, ATP luminescence, 48 h; also: nearly all actives have a fitted effect of over 55% in size
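Cell growth measured by CellTiter-Glo luminescence after a minimum 48 h, 37 C compound exposure with 20 nM CPT in Tdp1-knockout DT40 cells stably expressing hTDP1, seeded 400/well; qHTS titration format.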
ALOX12 inh: inhibitors of human 12S-lipoxygenase ALOX12; purified 12hLO, xylenol orange hydroperoxide absorbance; Potency, µM (titrated, usually from 108 µM), for the others: at the highest dose activity change, negative = inhibition, usual class: inhibitors; 1.1% of 580,000 active; AID 1671190
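Hydroperoxide product was detected by ferrous iron/xylenol orange as the 573 to 405 nm absorbance ratio. Arachidonic acid at 40 uM (final) was turned over for 30 min at room temperature by 150 nM human 12hLO, pH 7.0 Hepes buffer, after 15 min compound preincubation.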
RORgamma inh: inhibitors of mouse ROR gamma transcriptional activity; P51450; Potency, µM (series often up to 53.6 µM), without a hit: at the highest dose activity change, negative = inhibition, actives largely listed as inhibitors; Drosophila S2 Gal4-RORgamma UAS-luciferase reporter, 20 h; 5.4% of 310,000 active; also: nearly all actives have a fitted effect of over 60% in size
Target sequence (P51450 whole entry, looked up, the tested form may be a part): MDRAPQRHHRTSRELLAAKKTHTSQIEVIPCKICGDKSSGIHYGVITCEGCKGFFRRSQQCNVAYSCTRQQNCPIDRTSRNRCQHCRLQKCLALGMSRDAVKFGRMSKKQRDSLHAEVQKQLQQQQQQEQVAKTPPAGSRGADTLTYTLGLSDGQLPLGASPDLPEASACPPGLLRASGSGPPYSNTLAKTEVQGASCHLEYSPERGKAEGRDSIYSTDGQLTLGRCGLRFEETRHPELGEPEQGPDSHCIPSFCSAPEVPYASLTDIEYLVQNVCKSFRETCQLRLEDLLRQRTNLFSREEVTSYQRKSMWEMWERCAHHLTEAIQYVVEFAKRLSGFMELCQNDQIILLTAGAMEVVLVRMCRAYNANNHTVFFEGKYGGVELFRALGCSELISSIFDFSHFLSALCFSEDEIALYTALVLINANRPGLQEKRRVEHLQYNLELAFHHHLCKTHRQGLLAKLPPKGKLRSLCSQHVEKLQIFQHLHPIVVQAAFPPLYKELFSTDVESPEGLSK
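Stable Schneider cell line, Gal4 DNA-binding domain fused to ROR gamma, UAS-luciferase. Cmpd 1 hr RT → CuSO4 700 uM final → 20 hr RT → luciferase reagent 10 min → luminescence.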
VP16 counter: counter-screen for ROR gamma inhibitors: Gal4-VP16 reporter; Potency, µM (doses to about 53.6 µM), for inactives: top-dose activity, negative = inhibition, actives largely listed as inhibitors; 3.5% of 310,000 active; Drosophila S2 Gal4-VP16 UAS-luciferase, luminescence, 20 h;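 also: Gal4-VP16 expression switched on by copper sulfate through the metallothionein promoter; nearly all actives have a fitted effect of over 50% in size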
ELG1 repair inh: inhibitors of ELG1-dependent DNA repair in HEK293T cells; 2.3% of 330,000 active; AID 504467; HEK293T ELG1-luciferase reporter, luminescence, 16 h; DNA damage induced by 5-fluorouridine; Potency, µM (highest dose often 46.1 µM), without a hit: top-dose activity change, negative = inhibition, usual class: inhibitors; also: nearly all actives have a fitted effect of over 55% in size
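Step one: seed 2,000 cells per well. Step two: pin-transfer compound or DMSO alongside 5-fluorouridine. Step three: incubate 16 hr, 37 °C, 5% CO2. Step four: add ONE-Glo, wait 30 min, read luminescence.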
* = called active by the depositor; ? = inconclusive; nt = no result shown; [ ] = another dose, or the depositor's remark. Calls follow the shape of the dose curve; as a rule, active = well fitted curve in the direction sought with a large enough effect; inconclusive = small, poorly fitted or top-dose-only effect, or another doubt; inactive = no such curve, though single readings can be large; an effect the other way counts as inactive or inconclusive. % is scaled to controls: 0 for no effect and ±100 for the full control effect; potency is read from the fitted curve at half-maximal effect.

SMILES	TDP1 cell noCPT	TDP1 cell CPT	ALOX12 inh	RORgamma inh	VP16 counter	ELG1 repair inh
CCC1CN(C(=O)N2CCC(C(=O)NCCc3ccc(OC)c(OC)c3)CC2)c2ccccc2O1 (centres undefined)	?	?	14%	1%	-3%	?
Cc1ccsc1C(=O)NCCn1c(C)cnc1C1CCC1	nt	nt	15%	nt	nt	nt
O=[S+]([O-])(Nc1ccccc1)c1ccc2c(c1)OCCN(Cc1cncnc1)C2	nt	nt	-19%[176 µM]	nt	nt	nt
O=Cc1[nH]c2ccccc2c1Cl	nt	nt	-8%	nt	nt	nt
Cn1nnnc1NCc1ccc(-c2ccc(Br)cc2)o1	nt	nt	-9%	nt	nt	nt
CC(C)c1ccc(NC(=O)C2CCN(S(=O)(=O)c3ccc4c(c3)NC(=O)CO4)CC2)cc1	23µM*	?	0%	?	-3%	-3%
Cc1ccc(S(=O)(=O)Oc2ccccc2-c2ccccc2)cc1	13µM*	16µM*	-1%	nt	nt	nt
O=C(N/N=C/c1cccc(O)c1)NC1CCCCC1	-5%	2%	0%	?	-18%	?
CN(CC(=O)Nc1cccc(F)c1)C(=O)c1sccc1-c1ccccc1	-21%	-9%	2%	nt	nt	19%
CN1Cc2c(N3CCOCC3)nc3sc(C(=O)c4ccccc4)c(N)c3c2CC1(C)C	?	16µM*	0%	-38%	-11%	?
CCOc1ccc(C(C(=O)NC2CCCC2)N(Cc2ccccc2)C(=O)c2nsc(Cl)c2Cl)cc1 (centres undefined)	18µM*	21µM*	-11%	-4%	-5%	?
CN1CCN(C(=O)c2ccccc2Nc2ccc(SC(F)F)cc2)CC1	16µM*	?	?	1%	6%	-5%
Cc1ccc(C)c(S(=O)(=O)N2CCCC(Cn3c(C)nc4cccnc43)C2)c1 (centres undefined)	nt	nt	3%	nt	nt	nt
COc1cc(OC)cc(C2=Cc3ccccc3C(CC(=O)c3ccco3)N2c2ccc(-c3cccnc3)cc2)c1 (centres undefined)	18µM*	?	-8%	nt	nt	nt
COc1ccc(CNc2nc(-c3ccccc3CN(C)C)nc3ccccc23)c(OC)c1	7.3µM*	10µM*	-12%	13µM*	?	nt
CN(CCc1ccccc1)C(=O)c1ccc(NC(=O)Cc2ccc(NC(=O)C3CCN(C(=O)CCc4ccccc4)CC3)cc2)cc1	7.3µM*	15µM*	1%	nt	nt	nt
Cc1cccc(CN2C(=O)N/C(=C/c3ccc(C)s3)C2=O)c1	16µM*	21µM*	74%	-8%	-1%	4%
COc1cccc(NC(=O)c2ccc3c(c2)NC(C)(CNc2ccccc2)CO3)c1 (centres undefined)	nt	nt	-9%[176 µM]	nt	nt	nt
CCOc1ccc(/C=N/n2c(C3CCCCC3)n[nH]c2=S)cc1	?	?	?	4µM*	?	-8%
NC1=NC[C@@H](Cc2ccc(O)cc2)N1CCCCC1CCCCC1	3.7µM*	5.2µM*	-24%	-24%	-6%	-2%
CNC(=O)CCc1cn(Cc2ccccc2C)c2ccccc12	nt	nt	6%	nt	nt	nt
CN(c1cccc(NC(=O)Nc2cccc(Cl)c2)c1)S(C)(=O)=O	16µM*	?	?	?	19%	19%
CC1=CC(C)(C)NC(=S)N1c1cccc2ccccc12	26µM*	?	-15%	?	5µM*	-9%
Cn1ccc(C(=O)Nc2ccc3c(c2)OCCO3)n1	-4%	?	11%	7.9µM*	?	?
CC(C)(C)CC(=O)NC(=S)NCc1ccco1	0%	-14%	-16%	4.5µM*	?	-5%
SMILES	TDP1 cell noCPT	TDP1 cell CPT	ALOX12 inh	RORgamma inh	VP16 counter	ELG1 repair inh
CN1C[C@@H](NC(=O)CC(C)(C)C)C[C@H]1c1nc(-c2ccc(OC(F)(F)F)cc2)no1	nt	nt	25%[176 µM]	nt	nt	nt
CN1CCN(c2cc(=O)c3ccnc(-c4ccc(F)cc4)c3o2)CC1	nt	nt	-3%[176 µM]	nt	nt	nt
CCOC(=O)c1c(C)[nH]c(C(=O)C(C)N(C)Cc2ccc(F)cc2)c1C (centres undefined)	nt	nt	-14%	nt	nt	nt
CCOC(=O)c1cccc(N2C(N)=NC(N)=NC2(C)C)c1	4.1µM*	-23%	15%	-29%	2%	-2%
Cc1cccc(OCC(=O)NCc2cc(C)nc3ccccc23)c1	?	?	0%	14%	0%	15µM*
C(=N\Nc1nc(N2CCCCC2)nc(N2CCCCC2)n1)/c1c[nH]c2ccccc12	16µM*	?	-12%	2%	-4%	?
Cc1c(C(=O)NCc2cccs2)oc2ccc(S(=O)(=O)N3CCOCC3)cc12	?	-24%	0%	32%	3%	10µM*
COc1ccc(CCNC(=O)C(=O)NCC(c2cccs2)S(=O)(=O)c2ccc(F)cc2)cc1 (centres undefined)	23µM*	?	0%	nt	nt	nt
CCCn1c2ccccc2c2cnn(CC(=O)NCc3ccccc3Cl)c(=O)c21	?	?	-22%	nt	nt	nt
CC(=O)N1CCN(c2ccc(NC(=S)NC(=O)c3ccccc3)cc2)CC1	-12%	-13%	-26%	-17%	-11%	4%
CS(=O)(=O)N1CC2(CCCN(Cc3cccnc3)C2)Cc2ccccc21 (centres undefined)	nt	nt	4%[6.33 µM]	nt	nt	nt
CC1CCCC(NC(=O)CCC2CCCO2)C1 (centres undefined)	nt	nt	-4%	nt	nt	nt
CCOC(=O)C(C(=O)N(C)C)c1ncc(C(F)(F)F)cc1Cl (centres undefined)	-16%	2%	-29%	-1%	-3%	-5%
O=C(CS(=O)(=O)c1ccc(Cl)cc1)Nc1nc2ccc(Br)cc2s1	23µM*	?	?	nt	nt	nt
CCOc1cccc(C(=O)Nc2ccc3oc(Cc4ccc(Cl)cc4)nc3c2)c1	?	?	0%	36%	-2%	18µM*
COc1ccccc1NC(=O)Cn1c(=O)n(CCc2c[nH]c3ccccc23)c(=O)c2cccnc21	-62%	?	11%[57.4 µM]	16%	2%	?
O=C(Nc1ccccc1Oc1ccccc1)c1cc([N+](=O)[O-])ccc1Cl	?	16µM*	?	?	5%	?
CCN1CCN(S(=O)(=O)c2ccc(Cl)c(C(=O)N(CCc3ccccc3)Cc3ccccc3)c2)CC1	23µM*	23µM*	?	nt	nt	nt
Cc1ccc(-c2nc(N)c3c(-c4ccc(C)cc4)nn(C(C)(C)C)c3n2)cc1	-30%	?	61%	?	-4%	0%
O=[N+]([O-])c1ccc(-c2nc(Nc3ccc(O)cc3)c3ccccc3n2)cc1	-1%	-15%	?	-18%	-26%	?
